Data published in PubChem BioAssay AID651814 (National Center for Advancing Translational Sciences (NCATS), 2012).
The whole screen tested about 2,100 compounds, of which about 590 (28%) were called active. About 42% were inconclusive and are not listed. The list shows a part of the results. Values without a mark were called inactive. Calls come from the whole dose curve; as a rule, active = well fitted inhibition curve with a large enough effect; inconclusive = small, poorly fitted or top-dose-only effect; inactive = flat fitted curve, though single readings scatter.

Each compound was assayed against DNA dC->dU-editing enzyme APOBEC-3F (Homo sapiens) (UniProt Q8IUX4) (assay: qHTS for inhibitors of Vif-A3F interactions: Cherry picks). Details: HeLa A3F-eYFP + Vif (tagged APOBEC3F with the HIV-1 protein that degrades it), eYFP fluorescence, 24 h.
Outline: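 Read-out: yellow fluorescence (ex 488 nm, em 500-530 nm) by laser-scanning cytometer after 24 h compound exposure, several concentrations, at 37 deg C. Cells: HeLa line stably co-expressing Vif and C-terminally eYFP-tagged A3F; MG132 served as positive control.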
Note: nearly all actives have a fitted effect of over 70% in size.
Potency is the fitted concentration of half-maximal effect.
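Throughout, for max response: % of control where 0% means no effect; active compounds raise eYFP fluorescence by blocking Vif-driven A3F loss.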

Sequence of DNA dC->dU-editing enzyme APOBEC-3F (Homo sapiens) (Q8IUX4 whole entry, looked up): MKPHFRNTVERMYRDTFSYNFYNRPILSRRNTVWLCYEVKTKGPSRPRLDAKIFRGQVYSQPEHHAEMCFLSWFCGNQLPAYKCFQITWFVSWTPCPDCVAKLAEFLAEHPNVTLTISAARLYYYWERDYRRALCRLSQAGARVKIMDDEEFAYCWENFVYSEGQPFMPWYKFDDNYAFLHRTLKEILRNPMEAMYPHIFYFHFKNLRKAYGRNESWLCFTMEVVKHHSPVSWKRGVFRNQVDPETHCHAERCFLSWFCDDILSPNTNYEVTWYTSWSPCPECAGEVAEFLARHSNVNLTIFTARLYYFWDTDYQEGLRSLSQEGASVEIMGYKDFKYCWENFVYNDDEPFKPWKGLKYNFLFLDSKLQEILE

SMILES	max response [%]	Potency
Cc1ccc2nc(NS(=O)(=O)c3ccc(Cl)cc3)c(Nc3ccc(C(=O)O)cc3)nc2c1	-8.36	–
C[n+]1ccc(/C=C/c2c[nH]c3ccc(F)cc23)cc1	–	16.4 µM (active)
CCOc1ccc(N/C=C/C(=O)c2cc(OC)c(OC)c(OC)c2)cc1	-29.8	–
CCOC(=O)C1CCCN(C(=O)c2ccc3nc(-c4cccc(OC)c4)oc3c2)C1 (stereo unspecified)	-18.5	–
CCOc1ccccc1Nc1nnc(-c2cc3cc(OC)ccc3oc2=O)s1	–	7.31 µM (active)
CSc1nsc(/C=C/Nc2ccc(C)cc2)c1C#N	–	15.8 µM (active)
CCOc1ccc(C2CC(c3c(O)c4ccccc4oc3=O)=NN2c2ccccc2)cc1OC (stereo unspecified)	–	13 µM (active)
O=C(NC(=S)N1CCN(C2CCCCC2)CC1)c1ccccc1	3.13	–
Cc1ccc(NC(=O)c2ccc([N+](=O)[O-])s2)cc1S(=O)(=O)N1CCOCC1	-11.7	–
Cc1cc(N2CCN(C)CC2)ccc1NC(=O)c1c2c(nc3ccccc13)CCN(Cc1ccccc1)C2	-29.2	–
C=C(C(=O)c1ccccc1)C(C)C(=C)C(=O)c1ccccc1	–	12.5 µM (active)
CC(C)(C)NC(=S)N/N=C\c1ccc(-c2ccc([N+](=O)[O-])cc2)o1	–	14.6 µM (active)
CCCCCCc1cc2cc(-c3nnc(-c4ccccc4OC)o3)c(=O)oc2cc1O	–	2.8 µM (active)
Cc1cc(/C=C/c2ccnc3ccccc23)ccc1N(C)C	–	8.2 µM (active)
Nc1nc(-c2cc(O)ccc2[N+](=O)[O-])cc(-c2ccccc2)c1[N+](=O)[O-]	–	12.5 µM (active)
Cc1ccc(NC(=O)C2CCN(S(=O)(=O)c3ccc(Cl)c(C(F)(F)F)c3)CC2)nc1	1.5	–
Nc1ccc(/C=C/c2cc(Cl)nc3ccccc23)cc1	–	18.4 µM (active)
CCOc1ccc(Cn2c3ccc(OC)cc3c3nc4ccccc4nc32)cc1	–	8.2 µM (active)
N#C/C(=C/c1ccc(N2CCCCCC2)o1)c1cccc(F)c1	-26.2	–
O=S(=O)([N-]c1nc2ccccc2nc1-[n+]1ccc(-c2ccncc2)cc1)c1ccccc1	-0.136	–
CCCC(=O)NC(c1ccc(OC)cc1)c1c(O)ccc2ccccc12 (stereo unspecified)	-21	–
N#CC1=C(S)N(c2ccc(F)cc2)C2(CCCCC2)NC1=O	2.73	–
COc1cc(C(=O)Nc2nnc(Cc3ccccc3)s2)cc(OC)c1OC	-23.2	–

SMILES	max response [%]	Potency
Cc1ccc2c(c1C)NC(=O)CC(c1ccccc1O)=N2	0.01	–
Cc1c(C(=O)Nc2cnccn2)oc2ccccc12	-18.9	–
Cc1ccc(CNC(=O)Cn2cc(C(=O)c3ccc(Cl)cc3)c(=O)c3ccc(C)nc32)cc1	-28.8	–
Cc1ccc(/C=N/NC(=O)CCCOc2ccc(Cl)cc2Cl)cc1	-27.3	–
CN(C)c1ccc(/C=C2\SC(N3CCCCC3)=NC2=O)cc1	–	16.4 µM (active)
COc1ccc2[nH]cc(/C=C/c3cc[n+](C)cc3)c2c1	–	13 µM (active)
COc1ccc2c(C)cc(SCC#N)nc2c1	–	20.6 µM (active)
CSc1nc(Sc2ccccc2Cl)c2ccccc2n1	-25.9	–
Cc1ccc(Cn2c(SCc3ccc(C(=O)NC4CCCC4)cc3)nc3ccncc32)cc1	-0.957	–
Cc1cc2ccccn2c1C(=O)c1ccc([N+](=O)[O-])o1	–	11.6 µM (active)
Cc1nc2cc(NC(=O)CSc3nc4c(C)cccc4cc3C#N)ccc2s1	–	11.6 µM (active)
NNC(=O)c1cc2sccc2s1	-9.98	–
COc1ccc(/C=C2\C(=O)NC(=S)N2C(=O)c2ccc(F)cc2)cc1	–	13 µM (active)
CN1C(=S)N(c2cccnc2)C(=O)/C1=C\c1ccc(N(C)C)cc1	–	15.8 µM (active)
O=C(Nc1cc(F)cc(F)c1)c1ccc(NCCc2ccccc2)c([N+](=O)[O-])c1	–	20.6 µM (active)
COc1cc(/C=C(\C#N)c2nc3ccccc3s2)ccc1OCC(=O)Nc1ccccc1	–	14 µM (active)
COc1cc(NC(=O)c2ccco2)c(C(=O)OCC(=O)c2c[nH]c3ccccc23)cc1OC	-11.7	–
Nc1c(C(=O)N/N=C/c2ccccc2Cl)oc2nc(-c3ccccc3)cc(-c3ccco3)c12	–	2.91 µM (active)
O=[N+]([O-])c1ccccc1S(=O)(=O)Nc1ccc(-c2ccc(N3CCOCC3)nn2)cc1	-8.95	–
CCOC(=O)c1ccc(Nc2nc3ccccc3nc2NS(=O)(=O)c2ccc(Cl)cc2)cc1	-8.48	–
CCOC(=O)c1cnc(-n2nc(C)cc2C)nc1NNc1cc(C)nc(-c2ccccc2)n1	0.647	–
COc1ccc(OCCCC(=O)N2CCN(S(=O)(=O)c3cccc(F)c3)CC2)cc1	-3.23	–
CS(=O)(=O)Nc1ccc(C2=NN(S(C)(=O)=O)C(c3ccc4nccnc4c3)C2)cc1 (stereo unspecified)	-7.65	–

SMILES	max response [%]	Potency
COc1ccc2oc(=O)c(-c3nc4ccccc4o3)cc2c1	–	20.6 µM (active)
CCOc1cc(C)nc(NCc2ccccc2)n1	-21.9	–
CC(=O)c1c(C)[nH]c(C(=O)Nc2ccc(Cl)cc2F)c1C	-17.7	–
CCS(=O)(=O)C1=NN2C(=N)/C(=C\c3ccc(SCc4ccco4)o3)C(=O)N=C2S1	-0.189	–
CCC(C)Sc1cc(-c2nc3ccccn3c2NC2CCCCC2)ccc1OC (stereo unspecified)	-11.6	–
CC(C)c1ccc(C(=O)NCCCNC(=O)c2cnccn2)cc1	1.42	–
COc1cc(OC)c(/C=C/c2ccnc3ccccc23)c(OC)c1	–	14.6 µM (active)
CC[n+]1ccc(/C=C2\Sc3ccccc3N2CCCS(=O)(=O)[O-])c2ccccc21	-17.2	–
COc1ccc(NC(=O)c2sc3nc4c(cc3c2N)CN(Cc2ccccc2)CC4)c(OC)c1	–	20.6 µM (active)
CCOC(=O)c1sc(NC(=S)NC(=O)c2ccco2)nc1C	0.261	–
O=C(O)c1ccc(-c2ccc(/C=N/Nc3ccc([N+](=O)[O-])cc3)o2)cc1	–	15.8 µM (active)
Cc1cc(OCC(=O)Nc2nnc(C3CC3)s2)ccc1Cl	2.35	–
N#CCSc1ccccc1NC(=O)COc1ccc(-c2nnco2)cc1	–	17.7 µM (active)
COc1ccc(/C=N/n2cc(-c3ccccc3)nc2N)cc1	-18.9	–
C=C(NC(=O)C(=C)NC(=O)c1csc(C2=NC3c4csc(n4)C4NC(=O)c5csc(n5)C(C(C)(O)C(C)O)NC(=O)C5CSC(=N5)/C(=C/C)NC(=O)C(C(C)O)NC(=O)c5csc(n5)C3(CC2)NC(=O)C(C)NC(=O)C(=C)NC(=O)C(=C)NC(=O)C(C(C)C)NC2C=Cc3c(C(C)O)cc(nc3C2O)C(=O)OC4C)n1)C(N)=O (stereo unspecified)	–	12.5 µM (active)
CC(C)n1cc(/C=C/c2cc[n+](C)cc2)c2ccccc21	–	1.4 µM (active)
CCN(CC)c1ccc2cc(-c3nc4sc5c(c4c(=O)[nH]3)CCC(C(C)(C)C)C5)c(=O)oc2c1 (stereo unspecified)	13.2	–
Cc1ccc(S(=O)(=O)N2CCN(C(=O)CSC(=S)N3CCCC3)CC2)c(C)c1	1.16	–
COCCN1C(=O)/C(=C/c2ccc(N3CCCC3)cc2)SC1=S	–	4.61 µM (active)
O=C(N/N=C/c1ccc([N+](=O)[O-])o1)c1sc2ccccc2c1Cl	–	8.2 µM (active)
CCC[N+](C)(C)c1ccc(/C=C/c2ccncc2)cc1	–	2.31 µM (active)
COc1cc2c(cc1OC)C1=CC(=O)C(=O)N1C(C)(C)C2	–	14 µM (active)
CN(C)c1ccc(/C=C/c2ccnc3cc(Cl)ccc23)cc1	–	2.91 µM (active)

SMILES	max response [%]	Potency
CC1CCN(C(=O)C(C)Sc2nc(-c3ccccc3)cc(C(F)(F)F)n2)CC1 (stereo unspecified)	1.1	–
N#CC1CC(c2ccccc2)Nc2cc(Cl)ccc2N1 (stereo unspecified)	-26.3	–
CCOC(=O)/C=c1/s/c(=C/c2ccc3cc(OC)ccc3c2)c(=O)n1CC(=O)NCC1CCCO1 (stereo unspecified)	–	18.4 µM (active)
O=C(C[n+]1cccc2cc(Cl)ccc21)c1ccc(I)cc1	–	20.6 µM (active)
Cc1cccc(NC(=O)/C=C/c2ccc([N+](=O)[O-])s2)c1	–	3.26 µM (active)
CCOC(=O)c1cc2n(c1N)-c1ccccc1C2=O	-16.6	–
Cc1cc2nc3c(=O)n(C4CCCCC4)c(=O)[nH]c3nc2cc1N	–	16.4 µM (active)
COc1cc(OC)c(/C=C/c2ccc3ccccc3[n+]2C)c(OC)c1	–	5.17 µM (active)
CCC(=O)OCc1cnc(C)c2oc(=O)c(C(=O)Nc3ccccc3C(F)(F)F)cc12	-0.08	–
COc1cccc(/C(O)=C/c2nc3ccc(C(=O)NCCc4cccc(C)c4)cc3[nH]c2=O)c1	–	11.6 µM (active)
CCN(CC)c1ccc(/C=C/c2ccccn2)cc1	–	5.17 µM (active)
CN(C)c1ccc(/C=C/c2nc3ccccc3c(=O)n2CCO)cc1	–	20.6 µM (active)
CCc1cc(/C=C/c2ccnc3ccccc23)ccc1N(C)C	–	14.6 µM (active)
COc1ccc(-c2cc(NC=O)c3ncc(-c4ccc(OC)c(OC)c4)n3c2)cc1OC	–	7.04 µM (active)
C/C(=N\NC(N)=S)C12CC3CC(CC(C3)C1)C2	3.49	–
COc1ccc2nc3ccccc3nc2c1NC(=O)c1ccc(Cl)cc1	–	16.4 µM (active)
Cc1c(C)n(Cc2ccccc2)c2ccc(C(=O)NCc3ccco3)cc12	-24.7	–
Cc1ccc(C2C(C(=O)c3cccs3)=C(O)C(=O)N2c2nnc(C)s2)cc1 (stereo unspecified)	–	19.8 µM (active)
CCCCCCNc1ccc(/C=C/c2ccnc3ccccc23)cc1	–	18.4 µM (active)
O=C1Nc2ccc(Br)cc2C12NNc1ccccc1O2 (stereo unspecified)	–	14 µM (active)
CN(C)c1ccc(/C=C/c2ccnc3ccc(-c4ccccc4)cc23)cc1	–	2.31 µM (active)
O=C(O)c1cc(-c2ccc(/C=C3/SC(=S)N(Cc4ccccc4)C3=O)o2)ccc1Cl	–	13 µM (active)
